The list is not random: actives were taken first. Their share in the collection is about 21%.
Giardia FBPA inh: Giardia lamblia aldolase inhibition; purified Giardia FBPA; Potency, µM (top dose mostly 59.6 µM), most hits filed as inhibitors; 290,000 compounds, 0.71% hits; also: nearly all actives have a fitted effect of over 55% in size
Target sequence (A8B2U2 whole entry, looked up): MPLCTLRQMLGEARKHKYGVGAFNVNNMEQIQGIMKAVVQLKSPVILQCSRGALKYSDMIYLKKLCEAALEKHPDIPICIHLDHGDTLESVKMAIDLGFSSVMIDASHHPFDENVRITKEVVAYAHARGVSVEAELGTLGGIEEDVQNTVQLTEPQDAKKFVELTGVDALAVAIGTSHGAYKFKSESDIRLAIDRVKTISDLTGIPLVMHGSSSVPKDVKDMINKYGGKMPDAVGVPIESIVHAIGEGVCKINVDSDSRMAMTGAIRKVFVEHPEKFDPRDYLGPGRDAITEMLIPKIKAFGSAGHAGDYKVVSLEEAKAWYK
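Giardia FBPA (40 nM reagent) was preincubated 10 min at RT with compound (up to 57.5 uM final), then substrate plus GAPDH/TPI/NAD/arsenate coupling system with diaphorase/resazurin was added; resorufin fluorescence (525/598 nm) was read after 20 min.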
NS1 function inh: inhibitors of influenza NS1 protein function; Potency, µM (top dose mostly 46.1 µM); 270,000 compounds, 0.4% hits; AID 2326; calls by dose curve; also: actives are rising curves; nearly all actives have a fitted effect of over 50% in size
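Compounds were scored for reversing the slow growth caused by influenza A NS1 in S. cerevisiae, measured by optical density at 600 nm. Assay medium contained 2% galactose at pH 6.0; NS1-free yeast of the same strain were the positive control.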
Shiga toxin inh: Shiga toxin inhibition | Vero cells, Shiga toxin protein synthesis inhibition reporter | inhibition, % at 38.7 µM | 290,000 compounds, 9.2% hits; in the data active = inhibition mostly above about 28%, no sharp cut-off; inactive = mostly below about 43%
Pf growth 96h: P. falciparum growth inhibition at 96 hours; P. falciparum luciferase reporter growth, 96 h; Potency, µM (series often up to 28.7 µM), hits mostly inhibitors; 320,000 compounds, 6.9% hits
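Erythrocytes infected with luciferase-expressing P. falciparum were dispensed at 2% hematocrit and 0.05% parasitemia (final), then incubated with compounds 96 hours at 37 C in 5% CO2. Luminescence after detection reagent addition reported growth.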
Pf growth 48h: inhibits P. falciparum growth in the first generation, 48 h; P. falciparum luciferase growth in erythrocytes, 48 h; Potency, µM (series often up to 28.7 µM), actives largely listed as inhibitors; 310,000 compounds, 5.9% hits
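A one-generation exposure of luciferase-tagged malaria parasites in RPMI 1640/Albumax erythrocyte culture, 37 C and 5% CO2. Inhibition is inferred from decreased luminescence after adding detection reagent.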
Cycloheximide cs: counter-screen hit for Shiga toxin inhibitors, cycloheximide | AID 2314 | 300,000 compounds, 12% hits | max response, % | cell reporter, cycloheximide protein synthesis inhibition counterscreen; in the data active = max response mostly above about 13%, no sharp cut-off; inactive = mostly below about 14%; also: read at 38.3 µM for the half of the compounds with a filed dose
Of the large screens only hits and unclear results are named; the others gave an inactive call. Unless noted, calls follow the shape of the dose curve; as a rule, active = well fitted curve in the direction sought with a large enough effect; inconclusive = small, poorly fitted or top-dose-only effect, or another doubt; inactive = no such curve, though single readings can be large; an effect the other way counts as inactive or inconclusive.

COc1ccc(-c2csc(NC3OC(=O)c4c3ccc(OC)c4OC)n2)cc1OC (centres undefined)	Pf growth 96h inconclusive, Cycloheximide cs 12
CCN(CC)S(=O)(=O)c1ccc(S(=O)(=O)NCc2cccs2)cc1	Pf growth 96h 8.3µM
Clc1ccccc1CN(Cc1ccccc1)C(c1cccs1)c1nnnn1C1CCCC1 (centres undefined)	Pf growth 96h inconclusive, Pf growth 48h inconclusive
C[C@@H](C(=O)Nc1ccc2c(c1)OCCO2)n1c(=O)[nH]c2ccccc2c1=O	Shiga toxin inh 147, Cycloheximide cs 49
CCN1CCc2c(sc(NC(=O)C3COc4ccccc4O3)c2C(N)=O)C1 (centres undefined)	Cycloheximide cs 19
Cc1cc(N=Nc2c(O)c3ccccc3[nH]c2=O)ccc1N=Nc1ccc(C(=O)N(C)C)cc1	Pf growth 96h 2.1µM, Pf growth 48h 1.9µM
COc1ccc(CNc2nc(NCc3ccc(OC)cc3)c3ncn(C(C)C)c3n2)cc1	none (no result: NS1 function inh, Pf growth 96h, Pf growth 48h)
Brc1cc(Br)c2nc(-c3ccc(N4CCOCC4)cc3)ccc2c1	Shiga toxin inh 55, Cycloheximide cs 38
O=C(O)CCC(=O)Nc1sc2c(c1C(=O)Nc1ccccc1)CCCCC2	Shiga toxin inh 40, Pf growth 96h 2.3µM (no result: NS1 function inh)
CCOc1ccccc1N1CCN(C(=O)c2cc(-c3cc(OC)ccc3OC)nc3ccccc23)CC1	Pf growth 48h inconclusive (no result: Giardia FBPA inh)
Brc1ccc(C2=N[C@@H](Cc3ccccc3)CO2)cc1	Shiga toxin inh active, Cycloheximide cs 57.3 (no result: NS1 function inh, Pf growth 96h, Pf growth 48h)
CCOC(=O)C(NC(=O)c1ccccc1Cl)(Nc1sc2c(c1C(N)=O)CCC2)C(F)(F)F (centres undefined)	Pf growth 96h 4.1µM, Pf growth 48h inconclusive
CCOC(=O)c1ncc2[nH]c3cccc(OC(C)C)c3c2c1C	none (no result: NS1 function inh, Pf growth 96h, Pf growth 48h)
O=C(CCCN1CCC(C(=O)c2ccc(F)cc2)CC1)c1ccc(F)cc1	Pf growth 48h inconclusive
COCCn1nnnc1C(c1ccccc1)N1CCN(C(=O)c2ccco2)CC1 (centres undefined)	none (no result: Giardia FBPA inh)
COc1ccc(OCCC(=O)NC2=NCCS2)cc1	Cycloheximide cs 27
CCCn1c(-c2ccc(F)cc2)nc2c(NCC(C)(C)CN(C)C)nc(C)nc21	none (no result: NS1 function inh, Shiga toxin inh, Pf growth 96h, Pf growth 48h, Cycloheximide cs)
S=c1[nH]cnc2sc(-c3ccccc3)cc12	Shiga toxin inh 77, Cycloheximide cs 31 (no result: NS1 function inh)
COc1ccccc1CCc1nnc(CCC(=O)N(C)Cc2cccc3cnccc23)o1	Shiga toxin inh 86, Pf growth 48h inconclusive, Cycloheximide cs 45
CC(=O)Cc1nsc(NC(=O)c2ccco2)n1	none (no result: Pf growth 96h)
CN(C)c1ccnc(Nc2ccc(O)cc2)c1C#N	Pf growth 96h 10µM, Pf growth 48h inconclusive (no result: NS1 function inh)
Cc1nc2cc(NC(=O)Nc3ccc(Br)cc3)ccc2o1	Shiga toxin inh 99.1, Cycloheximide cs 46.7
CC(Nc1ncnc2sccc12)c1ccccc1 (centres undefined)	none
CCC(=O)c1cc2c(cc1NC(=O)c1ccccc1)OCCO2	none (no result: Pf growth 48h)
Cc1ccccc1NC(=O)c1ccc(F)c(S(=O)(=O)N2CCCCC2)c1	none (no result: NS1 function inh)
Cc1cccc(N(C)S(=O)(=O)c2ccc(-c3cc(C)no3)s2)c1	none
C=CCn1c(SCC(=O)NC23CC4CC(CC(C4)C2)C3)nc2cc(C(=O)O)ccc2c1=O	Pf growth 96h 4.65µM, Pf growth 48h 2.94µM (no result: NS1 function inh)
Cc1ccc(S(=O)(=O)OCCc2ccccc2)cc1	none (no result: NS1 function inh, Shiga toxin inh, Pf growth 96h, Pf growth 48h, Cycloheximide cs)
CCC(=O)c1ccc(OCC(O)CNCc2ccc(F)cc2)cc1 (centres undefined)	Pf growth 96h inconclusive
CC(=O)NCc1c(I)c(NC(C)=O)c(I)c(C(=O)O)c1I	none (no result: NS1 function inh, Shiga toxin inh, Cycloheximide cs)
CC(Oc1ccccc1Cl)C(=O)Nc1ccc(S(=O)(=O)N2CCCC2)cc1 (centres undefined)	Pf growth 48h 13µM (no result: Giardia FBPA inh, NS1 function inh, Shiga toxin inh, Cycloheximide cs)
COc1ccc([N+](=O)[O-])cc1NC(=O)CSCc1ccc(Br)cc1	none
CC(=O)NCCC(=O)Nc1cc(S(=O)(=O)N2CCCCC2)ccc1N1CCCCC1	Pf growth 96h 1.17µM, Pf growth 48h 1.17µM (no result: Giardia FBPA inh, NS1 function inh, Shiga toxin inh, Cycloheximide cs)
CCN(C/C=C/C#CC(C)(C)C)Cc1cccc(OCc2cc(-c3ccsc3)cs2)c1	Shiga toxin inh 30.0 (no result: NS1 function inh, Pf growth 96h, Pf growth 48h)
COc1cccc(NC(=O)CCC(=O)N2CC(C)Oc3ccc(C)cc32)c1 (centres undefined)	Pf growth 96h inconclusive
Cc1cc(N2C(=O)C(=O)/C(=C(/O)c3ccc(F)cc3)C2c2ccc(F)cc2)no1 (centres undefined)	Pf growth 96h 0.83µM
Cc1cccc(Oc2ccc(S(=O)(=O)N3CCCCC3)cc2NC(=O)C2=COCCO2)c1	Pf growth 96h inconclusive, Pf growth 48h 13µM (no result: Giardia FBPA inh, NS1 function inh, Shiga toxin inh, Cycloheximide cs)
CC1=NN(C(C#N)c2ccc(F)cc2)C(c2ccccc2)C1 (centres undefined)	NS1 function inh inconclusive, Pf growth 96h 14.7µM
COCCNC(=S)N1CCN(c2nc(-c3ccccc3)cs2)CC1	Pf growth 96h 12µM
Nc1ccc(C(=O)N2CCN(S(=O)(=O)c3ccc4c(c3)OCCO4)CC2)cc1[N+](=O)[O-]	none (no result: Giardia FBPA inh)
O=C(Cn1cncn1)c1ccccc1Br	none
CC(C)c1nnc(NC(=O)C2CCCCC2)s1	NS1 function inh inconclusive, Shiga toxin inh 19.9, Cycloheximide cs 13.4
CC(C)[C@H](N[C@@H](C)c1ccccc1)c1c(O)ccc2ccccc12	Pf growth 96h inconclusive, Pf growth 48h 2.94µM
O=C(Nc1nc2cc3c(cc2s1)OCCO3)c1ccc([N+](=O)[O-])o1	Shiga toxin inh 45, Pf growth 96h 8.3µM, Cycloheximide cs 48 (no result: Giardia FBPA inh)
O=C(Nc1ccc2c(c1)OCCO2)c1c[nH]c(=O)n(-c2ccc(F)c(Cl)c2)c1=O	none (no result: Giardia FBPA inh)
Nc1nc(SCc2ccc([N+](=O)[O-])cc2)c2ncn([C@@H]3O[C@H](CO)[C@H](O)[C@H]3O)c2n1	none (no result: Shiga toxin inh, Pf growth 96h, Pf growth 48h, Cycloheximide cs)
NS(=O)(=O)c1cccc(NC(=O)COC(=O)CCc2ccccc2)c1	none
COCCN(Cc1ccc(F)cc1)C(=O)c1cc2ccccc2oc1=O	none
Oc1ccc(N=Nc2nc(-c3ccccc3)c(-c3ccccc3)[nH]2)cc1	Pf growth 96h inconclusive, Pf growth 48h inconclusive
O=C(NCCNC(=O)c1cccs1)c1ccco1	NS1 function inh inconclusive (no result: Pf growth 48h)
CC(C)NS(=O)(=O)c1ccc(NC(=O)NC2CCCCC2)cc1	Pf growth 96h inconclusive, Cycloheximide cs 14
CCOC(=O)Cn1c(=O)c(-c2cc(Br)ccc2N)nc2ccccc21	none
CN(CC(=O)Nc1ccccc1Cl)C(=O)Cn1cnc2ccc(Cl)cc2c1=O	Pf growth 96h inconclusive (no result: Giardia FBPA inh, NS1 function inh, Shiga toxin inh, Cycloheximide cs)
C[C@@]12CC[C@H]3[C@@H](CC[C@H]4C[C@@H](O)CC[C@]43C)[C@H]1CC[C@@H]2C(=O)C[C@H](O)C(F)(F)F	none (no result: Giardia FBPA inh, Shiga toxin inh, Pf growth 96h, Pf growth 48h, Cycloheximide cs)
CO[C@@H]1/C=C\CC(=O)N2CCC[C@@H]2C(=O)OC[C@H](C)C(=O)OC[C@H]1C	none (no result: NS1 function inh, Shiga toxin inh, Pf growth 96h, Pf growth 48h, Cycloheximide cs)
CSc1ccc(C(=S)N2CCN(C(c3ccccc3)c3ccccc3)CC2)cc1	Pf growth 96h 5.2µM (no result: Pf growth 48h)
CCN(CC)CCCC(C)n1c(-c2ccccc2)nc2c(N(CCOC)CCOC)nc(C)nc21 (centres undefined)	none (no result: NS1 function inh, Shiga toxin inh, Pf growth 96h, Pf growth 48h, Cycloheximide cs)
Cc1ccc(S(=O)(=O)Nc2cc3c(C(=O)Nc4ccccc4)c(C)oc3c3ccccc23)cc1	Giardia FBPA inh inconclusive, Pf growth 96h 1.7µM, Pf growth 48h inconclusive
CCC(=O)N1CCc2cc(Br)cc(S(=O)(=O)NCc3ccco3)c21	Shiga toxin inh 106, Pf growth 96h inconclusive, Pf growth 48h inconclusive, Cycloheximide cs 35
O=C(Cc1ccc(S(=O)(=O)N2CCOCC2)s1)Oc1ccc(F)cc1	none (no result: Giardia FBPA inh, NS1 function inh, Shiga toxin inh, Cycloheximide cs)

Source: PubChem
